# Screening data deposited in PubChem by National Center for Advancing Translational Sciences (NCATS).
# This is a sample that favours compounds with a hit; in the whole collection about 2.4% have one here.
# Pol kappa inh-1: qHTS for Inhibitors of Polymerase Kappa. DNA polymerase kappa (Homo sapiens), Q9UBT6. purified Pol kappa, fluorescent DNA synthesis assay, 10 min. Potency, µM (series often up to 107 µM), for inactives: at the top dose activity, negative = inhibition, hits mostly inhibitors. 400,000 tested, 0.53% active; also: % is scaled to controls: 0 for no effect and ±100 for the full control effect
#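 10 nM Pol kappa was preincubated with compounds for 15 min at room temperature. Reaction started with 50 nM (final) substrate. Fluorescence read kinetically at 0 and 10 min.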
# Pol eta inh-1: qHTS for Inhibitors of Polymerase Eta | recombinant Pol eta, fluorescent DNA replication assay | Potency, µM (highest dose often 114 µM), for the others: at the top dose activity change, negative = inhibition, actives largely listed as inhibitors | 390,000 tested, 1.2% active; also: % is scaled to controls: 0 for no effect and ±100 for the full control effect
#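 Pol eta at 10 nM preincubated with compounds 15 min at room temperature; reaction started with fluorescent substrate (50 nM final) and read kinetically at 0 and 10 min.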
# Pol beta inh: qHTS Assay for Inhibitors of DNA Polymerase Beta. P06746. Pol beta primer extension/strand displacement, fluorescence kinetic. Potency, µM (top dose mostly 114 µM), for the others: top-dose activity change, negative = inhibition, hits mostly inhibitors. 340,000 tested, 1.3% active. AID 485314, 2010; also: % is scaled to controls: 0 for no effect and ±100 for the full control effect
#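 Homogeneous kinetic assay of primer extension and strand displacement by 10 nM Pol beta, preincubated 15 min at room temperature with compound before 50 nM substrate (final) was added. Read at 0 and 10 min; four-parameter Hill fit.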
# POLI inh: qHTS for Inhibitors of Polymerase Iota; DNA polymerase iota (Homo sapiens), Q9UNA4; Pol iota fluorescent replication assay, 10 min; Potency, µM (titrated, usually from 115 µM), inactives show top-dose activity, negative = inhibition, actives largely listed as inhibitors; 390,000 tested, 1% active; AID 588590, 2011
#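 Fluorescent replication assay read twice, at 0 min and 10 min after adding 50 nM (final) substrate. Enzyme (10 nM) and compounds were first incubated 15 min at room temperature; enzyme-free buffer wells were negative controls.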
# TDP1 inh: qHTS Assay for Inhibitors of Tyrosyl-DNA Phosphodiesterase (TDP1); Tyrosyl-DNA phosphodiesterase 1 (Homo sapiens), Q9NUW8; recombinant TDP1, AlphaScreen DNA substrate cleavage; Potency, µM (doses to about 130 µM), for the others: at the top dose activity change, negative = inhibition, most hits filed as inhibitors; 350,000 tested, 0.28% active; also: % is scaled to controls: 0 for no effect and ±100 for the full control effect; nearly all actives have a fitted effect of over 40% in size
#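 Signal: AlphaScreen proximity between streptavidin donor and anti-FITC acceptor beads on intact substrate. Reaction: Tdp1 1 nM, substrate 15 nM final, 5 min RT after 15 min compound preincubation.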
# FEN1 inh: qHTS Assay for the Inhibitors of Human Flap endonuclease 1 (FEN1); P39748; Recombinant FEN1 flap cleavage, fluorescence, 15 min; Potency, µM (titrated, usually from 114 µM), for inactives: top-dose activity change, negative = inhibition, most hits filed as inhibitors; 390,000 tested, 0.35% active; AID 588795, 2011; also: % is scaled to controls: 0 for no effect and ±100 for the full control effect; nearly all actives have a fitted effect of over 65% in size
#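 Quantitative HTS format: each compound was titrated, incubated with 10 nM nuclease for 15 min at room temperature, then challenged with flap substrate at 50 nM final. Signal change over 15 min gave concentration–effect curves.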
# Pol kappa inh-2: qHTS for Inhibitors of Polymerase Kappa: Confirmatory Assay for Cherry-picked Compounds; shares compounds with Pol eta inh-1; 920 tested, 76% active; Potency, µM, most hits filed as inhibitors; purified Pol-kappa, fluorescent strand-displacement substrate
# Pol eta inh-2: qHTS for Inhibitors of Polymerase Eta: Confirmatory Assay for Cherry-picked Compounds; shares compounds with Pol eta inh-1; Pol eta primer extension, TAMRA/BHQ fluorescence, 10 min; Potency, µM, hits mostly inhibitors; 2,600 tested, 64% active; AID 720502, 2013
# * hit, by the source's call; ? = inconclusive; . = not tested or not shown; [ ] = remark or other dose. Calls follow the shape of the dose curve; as a rule, active = well fitted curve in the direction sought with a large enough effect; inconclusive = small, poorly fitted or top-dose-only effect, or another doubt; inactive = no such curve, though single readings can be large; an effect the other way counts as inactive or inconclusive. Potency is read from the fitted curve at half-maximal effect.
SMILES,Pol kappa inh-1,Pol eta inh-1,Pol beta inh,POLI inh,TDP1 inh,FEN1 inh,Pol kappa inh-2,Pol eta inh-2
COc1cc(/C=C2\C(=N)N3N=C(S(C)(=O)=O)SC3=NC2=O)cc(OC)c1OCCOc1ccc(C)cc1,-13%,-11%,3%,?,.,-1%,.,.
CCOC(=O)c1cc(C#N)c(SC(C(=O)N2CCCCC2)c2ccccc2)nc1C (stereo not given),-5%,.,.,?,.,?,.,.
CC(=O)OCC1=C(C(=O)O)N2C(=O)C(NC(=O)C(C)Cn3cc(Cl)cn3)C2SC1 (stereo not given),-33%,?,4%,?,0%,16%,.,.
Cc1ccc(-c2ccc(/C=C3\C(=O)ON=C3c3ccccc3)o2)c([N+](=O)[O-])c1,-36%,28µM*,29%,32µM*,5%,-13%,?,85*
Cc1ccc(S(=O)(=O)Nc2cc(=O)[nH]c(SCC(=O)Nc3cccc(C(F)(F)F)c3)n2)cc1,-2%,-4%,58%,125%,4%,-1%,.,.
COc1cccc(-n2c(C)cc(/C=C3/C(=N)N4C(=NC3=O)SN=C4S(C)(=O)=O)c2C)c1,-26%,18µM*,4%,?,4%,-15%,.,?
COc1ccc(C2=NN(c3nc(-c4ccccc4)c(CC(=O)O)s3)C(c3ccco3)C2)cc1 (stereo not given),?,28µM*,22µM*,?,4%,6%,15*,?
Cc1ccc(-c2cc(C(=O)Nc3cccnc3)c3ccccc3n2)o1,-15%[60.1 µM],45µM*,?,?,9%,-22%,.,?
Oc1c(Br)cc(C=Nc2ccc3nc(-c4ccccc4)[nH]c3c2)c(O)c1Br,50µM*,14µM*,?,?,3%,40µM*,9.5*,30*
COc1ccc(C(=O)C(=NN)c2ccccc2)cc1,.,-2%,.,.,.,.,.,.
COc1cc(C(=O)OCC(=O)NCc2ccco2)cc(OC)c1OC,-15%,?,?,?,-1%,2%,.,.
O=C(O)CN1C(=O)/C(=C/c2ccc(SCc3ccccc3)o2)SC1=S,79µM*,18µM*,3.5µM*,?,.,-19%,.,76*
COc1cc(/C=C2\SC(=S)N(Nc3ncc(C(F)(F)F)cc3Cl)C2=O)ccc1O,-34%,?,14µM*,14µM*,9%,?,?,.
O=C(O)c1cc(NN=C2c3ccccc3-c3ccccc32)ccc1Cl,?,22µM*,50µM*,?,.,?,.,38*
COC(=O)[C@@]1(Cc2ccccc2)[C@H]2c3cc(C(=O)N(C)C)n(CCN4CNCC4=O)c3C[C@H]2CN1C(=O)c1ccccc1,.,.,.,.,9%,.,.,.
